This is an account of results in PubChem BioAssay (EPA / NIEHS).

Read-out in test [1]: glucuronosyltransferase (UGT1A1), UGT1A1 (gene 54658)
Briefly: CLD_UGT1A1_6hr: CellzDirect (CLD) Gene Expression Assay for glucuronosyltransferase (UGT1A1) at 6 hours (AID 2283672). The procedure, abridged:
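Primary human hepatocytes from two donor preparations, dosed with fresh solutions in 0.2% DMSO, harvested at 6 h. UGT1A1 mRNA measured by qNPA chemiluminescence; induction fitted upward versus DMSO.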

Read-out in test [2]: Cytochrome P450 2C19 (Homo sapiens) (UniProt P33261)
Put plainly: CLD_CYP2C19_6hr: CellzDirect (CLD) Gene Expression Assay for xenobiotic metabolism (CYP2C19) at 6 hours (AID 2283678). The procedure, abridged:
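Primary human hepatocytes from two donor preparations were dosed daily, with 0.2% DMSO as vehicle, and harvested 6 h after dosing. CYP2C19 mRNA induction was measured by qNPA chemiluminescence and fitted as gain of signal against DMSO.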

Test [3] is described as follows: CCTE_Padilla_ZF_144hpf_TERATOSCORE: (Legacy) CCTE's 144 Hour Post-fertilization zebrafish Assay Teratoscore, Padilla Lab (AID 2283679; active = hit-call score of the fitted dose curve at least 0.9, where 1 is the maximum; inactive = score below 0.9;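 as to AC50: zebrafish embryos with chorions exposed by immersion from 6-8 hpf to 5 dpf with daily renewal; teratogenicity score from eye scoring of death hatching and malformations at 144 hpf; higher score means more developmental defects relative to DMSO baseline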). The procedure, abridged:
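Larvae scored by eye at 144 hpf for death, hatching and malformations after a day in clean Hanks'. Before that, daily-renewed exposure at 80 uM (0.4% DMSO, 26C) from roughly 6-8 hpf through 5 dpf, 4 embryos per chemical.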

Read-out in test [4]: xenobiotic metabolism (CYP1A2), CYP1A2 (gene 1544)
Put plainly: CLD_CYP1A2_24hr: CellzDirect (CLD) Gene Expression Assay for xenobiotic metabolism (CYP1A2) at 24 hours (AID 2283683). The procedure, abridged:
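Primary human hepatocytes from two donor preparations dosed daily with multiple concentrations of chemical, 0.2% DMSO vehicle. CYP1A2 mRNA at 24 h quantified by qNPA chemiluminescence; gain of signal analyzed relative to DMSO. Cytotoxicity flagged by phase-contrast morphology.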

Read-out in test [5]: ABC Transporter (ABCB1), ABCB1 (gene 5243)
Put plainly: CLD_ABCB1_24hr: CellzDirect (CLD) Gene Expression Assay for ABC Transporter (ABCB1) at 24 hours (AID 2283684). Put shortly:
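Primary human hepatocytes, two donor preparations, dosed daily with fresh solutions; vehicle 0.2% DMSO; harvested at 24 h. ABCB1 mRNA measured by quantitative nuclease protection assay (chemiluminescence); morphology-based cytotoxicity annotated.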

Read-out in test [6]: Broad substrate specificity ATP-binding cassette transporter ABCG2 (Homo sapiens) (UniProt Q9UNQ0)
Put plainly: CLD_ABCG2_24hr: CellzDirect (CLD) Gene Expression Assay for ABC Transporter (ABCG2) at 24 hours (AID 2283685). The procedure, abridged: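 Primary human hepatocytes were dosed daily with ToxCast chemicals at multiple concentrations (vehicle 0.2% DMSO). ABCG2 mRNA was measured at 24 h by qNPA chemiluminescence; induction was scored as gain of signal versus DMSO.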

Read-out in test [7]: ABC Transporter (ABCB11), ABCB11 (gene 8647)
Put plainly: CLD_ABCB11_48hr: CellzDirect (CLD) Gene Expression Assay for ABC Transporter (ABCB11) at 48 hours (AID 2283697). The procedure, abridged:
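Primary human hepatocytes from two donor preparations dosed daily for two days at multiple concentrations; 0.2% DMSO vehicle. ABCB11 mRNA at 48 h by quantitative nuclease protection assay, chemiluminescence; fitted for induction versus DMSO.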

Read-out in test [8]: Cytochrome P450 3A4 (Homo sapiens) (UniProt P08684)
Briefly: CLD_CYP3A4_48hr: CellzDirect (CLD) Gene Expression Assay for xenobiotic metabolism (CYP3A4) at 48 hours (AID 2283698). The procedure, abridged: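 Primary human hepatocytes from two donor preparations dosed daily for two days with multiple chemical concentrations, 0.2% DMSO vehicle. CYP3A4 mRNA at 48 h by quantitative nuclease protection assay, chemiluminescence, positive fit versus DMSO; cytotoxicity flagged morphologically.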

Read-out in test [9]: Cytochrome P450 2B6 (Homo sapiens) (UniProt P20813)
Briefly: CLD_CYP2B6_48hr: CellzDirect (CLD) Gene Expression Assay for xenobiotic metabolism (CYP2B6) at 48 hours (AID 2283699).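 Also: actives raise transcript level above DMSO so potency reflects induction.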 Put shortly:
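Primary human hepatocytes dosed daily for two days over multiple concentrations, 0.2% DMSO vehicle; CYP2B6 mRNA quantified at 48 h by qNPA chemiluminescence. Induction fitted as gain of signal versus DMSO; cytotoxicity annotated by morphology.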

Read-out in test [10]: Cytochrome P450 2C9 (Homo sapiens) (UniProt P11712)
Put plainly: CLD_CYP2C9_48hr: CellzDirect (CLD) Gene Expression Assay for xenobiotic metabolism (CYP2C9) at 48 hours (AID 2283701; active = hit-call score of the fitted dose curve at least 0.9, where 1 is the maximum; inactive = score below 0.9). The procedure, abridged: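 Primary human hepatocytes (two donor preparations) dosed daily for two days with test chemicals, 0.2% DMSO vehicle; harvested at 48 h. mRNA induction quantified by qNPA chemiluminescence, fitted for gain of signal against DMSO baseline; cytotoxicity annotated from phase-contrast morphology.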

Test [11] can be described thus: CLD_ACTIN_48hr: CellzDirect (CLD) Gene Expression Assay for Baseline Control (Actin) at 48 hours (AID 2283702). Put shortly:
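Primary human hepatocytes (two donor preparations) dosed daily for two days with ToxCast chemicals at multiple concentrations versus 0.2% DMSO vehicle; harvested at 48 h. Actin mRNA measured as a background control by quantitative nuclease protection assay with chemiluminescence.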

Read-out in test [12]: xenobiotic metabolism (CYP1A2), CYP1A2 (gene 1544)
Put plainly: CLD_CYP1A2_48hr: CellzDirect (CLD) Gene Expression Assay for xenobiotic metabolism (CYP1A2) at 48 hours (AID 2283703). Put shortly:
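Primary human hepatocytes from two donor preparations were dosed daily for two days at multiple concentrations in 0.2% DMSO vehicle. CYP1A2 mRNA was measured at 48 hours by chemiluminescent quantitative nuclease protection assay, with gain of signal fitted versus DMSO and cytotoxicity annotated from morphology.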

Read-out in test [13]: xenobiotic metabolism (CYP1A1), CYP1A1 (gene 1543)
Put plainly: CLD_CYP1A1_48hr: CellzDirect (CLD) Gene Expression Assay for xenobiotic metabolism (CYP1A1) at 48 hours (AID 2283705). The procedure, abridged: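 Primary human hepatocytes from two donors dosed daily for two days at multiple concentrations, 0.2% DMSO vehicle; CYP1A1 mRNA induction at 48 h by qNPA chemiluminescence. Cytotoxicity noted by phase-contrast morphology.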

Read-out in test [14]: Glyceraldehyde-3-phosphate dehydrogenase (Homo sapiens) (UniProt P04406)
Briefly: CLD_GAPDH_48hr: CellzDirect (CLD) Gene Expression Assay for Baseline Control (Glyceraldehyde 3-phosphate dehydrogenase) at 48 hours (AID 2283706).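 Also: active means higher GAPDH mRNA than DMSO vehicle.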 Put shortly:
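Primary human hepatocytes dosed daily for two days with fresh chemical at multiple concentrations, 0.2% DMSO vehicle; GAPDH mRNA measured at 48 h by quantitative nuclease protection assay with chemiluminescence, fitted upward relative to DMSO as background control.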

Read-out in test [15]: Cytochrome P450 2B6 (Homo sapiens) (UniProt P20813)
Briefly: CLD_CYP2B6_6hr: CellzDirect (CLD) Gene Expression Assay for xenobiotic metabolism (CYP2B6) at 6 hours (AID 2283677).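 Also: actives raise CYP2B6 transcript above DMSO baseline so AC50 marks an inducer.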 The procedure, abridged:
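Primary human hepatocytes dosed with chemicals at multiple concentrations, vehicle 0.2% DMSO; CYP2B6 mRNA induction measured 6 h after dosing by quantitative nuclease protection assay with chemiluminescence, gain of signal fitted relative to DMSO.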

Read-out in test [16]: glucuronosyltransferase (UGT1A1), UGT1A1 (gene 54658)
Put plainly: CLD_UGT1A1_24hr: CellzDirect (CLD) Gene Expression Assay for glucuronosyltransferase (UGT1A1) at 24 hours (AID 2283696). The procedure, abridged: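 Primary human hepatocytes from two donor preparations were dosed (0.2% DMSO vehicle) and harvested at 24 h; UGT1A1 mRNA induction was quantified by chemiluminescent qNPA, fitted as gain relative to DMSO.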

Read-out in test [17]: Cytochrome P450 2B6 (Homo sapiens) (UniProt P20813)
Put plainly: CLD_CYP2B6_24hr: CellzDirect (CLD) Gene Expression Assay for xenobiotic metabolism (CYP2B6) at 24 hours (AID 2283686). The procedure, abridged: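 Primary human hepatocytes dosed daily for two days with fresh solutions, harvested at 24 hours; mRNA induction quantified by qNPA chemiluminescence, gain of signal vs 0.2% DMSO vehicle. Cytotoxicity annotated from phase-contrast morphology.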

Values joined by “and” are separate entries in the source; they are usually repeats but may differ in a detail not shown here. Equal values may be shown once. Records with an inconclusive call do not appear. A structure can be active in one record and inactive in another. Active and inactive are the calls of the source. The calls were made as follows, unless noted: active = hit-call score of the fitted dose curve at least 0.9, where 1 is the maximum; inconclusive = response in the unintended direction; inactive = score below 0.9.

In general, AC50 refers to the midpoint of the concentration-response curve, whichever way the signal moves.

Chain of Broad substrate specificity ATP-binding cassette transporter ABCG2 (Homo sapiens) (Q9UNQ0 whole entry, looked up): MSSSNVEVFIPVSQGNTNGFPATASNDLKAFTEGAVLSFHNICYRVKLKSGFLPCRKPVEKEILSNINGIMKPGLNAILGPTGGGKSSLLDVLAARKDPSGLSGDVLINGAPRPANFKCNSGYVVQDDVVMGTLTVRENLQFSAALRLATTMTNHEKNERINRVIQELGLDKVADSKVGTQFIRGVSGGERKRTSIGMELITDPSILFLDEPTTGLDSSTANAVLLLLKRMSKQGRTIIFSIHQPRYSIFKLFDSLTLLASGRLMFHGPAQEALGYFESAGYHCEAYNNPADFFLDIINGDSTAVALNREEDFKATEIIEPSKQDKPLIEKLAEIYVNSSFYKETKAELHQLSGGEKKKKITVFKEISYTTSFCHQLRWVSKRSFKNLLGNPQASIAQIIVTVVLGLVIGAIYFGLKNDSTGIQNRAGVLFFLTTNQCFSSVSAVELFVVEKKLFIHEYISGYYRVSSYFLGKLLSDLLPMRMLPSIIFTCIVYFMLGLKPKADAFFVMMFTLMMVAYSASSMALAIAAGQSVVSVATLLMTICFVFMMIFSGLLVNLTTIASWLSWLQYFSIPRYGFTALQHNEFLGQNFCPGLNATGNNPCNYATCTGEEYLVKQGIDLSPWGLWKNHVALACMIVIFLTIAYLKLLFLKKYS
Chain of Cytochrome P450 3A4 (Homo sapiens) (P08684 whole entry, looked up): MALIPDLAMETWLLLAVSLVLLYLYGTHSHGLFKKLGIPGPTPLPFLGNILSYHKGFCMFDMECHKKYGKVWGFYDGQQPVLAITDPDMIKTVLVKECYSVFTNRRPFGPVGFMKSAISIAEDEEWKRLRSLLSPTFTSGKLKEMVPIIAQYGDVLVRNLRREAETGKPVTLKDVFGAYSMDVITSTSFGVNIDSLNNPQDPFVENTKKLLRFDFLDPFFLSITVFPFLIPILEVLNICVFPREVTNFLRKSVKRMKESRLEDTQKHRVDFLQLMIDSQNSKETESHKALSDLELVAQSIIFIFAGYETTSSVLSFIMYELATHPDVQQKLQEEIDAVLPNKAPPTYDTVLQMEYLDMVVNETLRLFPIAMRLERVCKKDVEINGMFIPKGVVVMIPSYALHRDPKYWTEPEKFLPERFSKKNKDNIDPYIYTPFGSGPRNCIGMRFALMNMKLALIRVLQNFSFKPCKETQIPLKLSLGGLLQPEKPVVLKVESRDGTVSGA
Chain of Cytochrome P450 2C19 (Homo sapiens) (P33261 whole entry, looked up): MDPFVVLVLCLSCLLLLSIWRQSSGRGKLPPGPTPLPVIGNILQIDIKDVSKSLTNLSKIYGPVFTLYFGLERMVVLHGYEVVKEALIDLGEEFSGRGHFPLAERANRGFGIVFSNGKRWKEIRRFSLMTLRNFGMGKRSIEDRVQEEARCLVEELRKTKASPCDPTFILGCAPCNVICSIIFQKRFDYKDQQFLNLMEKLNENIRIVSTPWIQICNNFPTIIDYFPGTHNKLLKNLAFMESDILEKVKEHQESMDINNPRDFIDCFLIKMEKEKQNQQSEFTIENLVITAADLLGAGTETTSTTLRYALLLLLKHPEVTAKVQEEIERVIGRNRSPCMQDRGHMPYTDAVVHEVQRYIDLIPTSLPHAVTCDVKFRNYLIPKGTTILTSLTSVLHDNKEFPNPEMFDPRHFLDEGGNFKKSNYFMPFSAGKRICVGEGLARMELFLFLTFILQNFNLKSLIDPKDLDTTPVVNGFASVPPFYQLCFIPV
Chain of Glyceraldehyde-3-phosphate dehydrogenase (Homo sapiens) (P04406 whole entry, looked up): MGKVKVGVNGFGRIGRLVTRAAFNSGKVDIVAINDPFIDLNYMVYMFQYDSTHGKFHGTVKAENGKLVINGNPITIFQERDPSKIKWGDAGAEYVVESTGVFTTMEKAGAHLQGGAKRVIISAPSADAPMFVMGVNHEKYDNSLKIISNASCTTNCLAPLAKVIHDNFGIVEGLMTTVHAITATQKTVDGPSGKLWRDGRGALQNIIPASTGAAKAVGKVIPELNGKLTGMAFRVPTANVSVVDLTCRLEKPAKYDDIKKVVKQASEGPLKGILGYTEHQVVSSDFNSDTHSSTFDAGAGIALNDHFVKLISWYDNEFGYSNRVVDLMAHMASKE

Consider `COC(=O)C(C)Oc1ccc(Oc2ccc(Cl)cc2Cl)cc1` (stereo unspecified), for which the compound was classed as inactive in test [1], in test [2], in [4], in [5], in test [6] and in [7]. Besides, the compound was called inactive in test [8], in [9], in test [10], in [11], in test [12] and in test [13]. In addition, the compound was called inactive in test [14]. The AC50 is 5.23 µM (active) in [3]; 20 µM (active) in [9]; 20 µM (active) and 12.1 µM (active) in test [12].
For the compound `COc1nc(NC(C)C)nc(NC(C)C)n1`, the compound was classed as inactive in test [1], in test [2], in [3], in [5], in [6] and in test [7]. For the same compound, the result in test [10] was inactive. The concentration at half-maximal activity (AC50) in test [15] is 4.18 µM (active); in test [4] it was 3.61 µM (active); in test [8], 6.77 µM (active); in [9], 5.98 µM (active); in test [12], 7.97 µM (active); in test [13], 4.52 µM (active).
Regarding `COc1ccc(C(c2ccc(OC)cc2)C(Cl)(Cl)Cl)cc1`, the call in test [1] and in [10] was inactive. The half-maximal activity concentration (AC50) in test [3] is 1.14 µM (active); in test [4], 20 µM (active); in [16], 20 µM (active); in test [9], 6.44 µM (active); in test [12], 8.31 µM (active); in test [13] it was 20 µM (active).
With `COP(=S)(OC)Oc1nc(Cl)c(Cl)cc1Cl`, the result in test [1], in [5], in test [6], in test [8], in test [10] and in test [13] was inactive. Also, the outcome in [14] was inactive. Moreover, the AC50 is 34.7 µM (active) in test [3]; 4.43 µM (active) in test [4]; 5.02 µM (active) in test [17]; 7.69 µM (active) in test [9]; 5.26 µM (active) in [12].
`COC(=O)c1ccccc1C(=O)OC`: the call in [1], in test [2], in test [3], in [4], in test [7] and in [8] was inactive. Further, the outcome in test [9], in [10] and in test [12] was inactive.
For the compound `CN(C)C(=S)SSC(=S)N(C)C`, the AC50 in test [3] was 0.0128 µM (active); in test [12], 34 µM (active); in [13], 29.7 µM (active). Moreover, the compound was classed as inactive in test [5], in [6], in test [7], in test [9], in test [11] and in [14].
Consider `CC1=C(C(=O)Nc2ccccc2)SCCO1`, for which the compound was classed as inactive in test [1] and in [8]. Moreover, the AC50 in test [3] is 6.4 µM (active); in test [4] it was 15.1 µM (active); in test [9], 20 µM (active); in test [12] it was 31.1 µM (active); in test [13], 36.1 µM (active).
`CO/C=C(/C(=O)OC)c1ccccc1Oc1cc(Oc2ccccc2C#N)ncn1`: the compound was called inactive in test [1], in test [5], in test [6], in test [10] and in test [11]. In addition, the AC50 was 1.46 µM (active) and 4.82 µM (active) and 4.07 µM (active) in test [3]; 2.46 µM (active) in test [9].
With `Cc1ccc(-c2c(Cl)nc(C#N)n2S(=O)(=O)N(C)C)cc1`, the call in [2], in [5], in test [6], in test [11], in test [12] and in test [14] was inactive. Moreover, the half-maximal activity concentration (AC50) in [3] was 5.47 µM (active); in test [4], 0.521 µM (active); in test [13] it was 20 µM (active).
Turning to `CCOP(=S)(OCC)SCn1c(=O)oc2cc(Cl)ccc21`, the result in test [1], in [2] and in test [6] was inactive. Besides, the AC50 is 13.5 µM (active) in test [3]; 3.97 µM (active) in test [4]; 4.1 µM (active) in test [8]; 1.06 µM (active) in test [9]; 3.96 µM (active) in test [12]; 13.9 µM (active) in test [13].
`Fc1ccc(Oc2ccnc3cc(Cl)cc(Cl)c23)cc1`: the compound was called inactive in test [1], in [5], in test [6], in test [8], in test [9] and in test [10]. Further, in test [13], the compound was classed as inactive. Also, the AC50 was 5.83 µM (active) in test [3], 2.84 µM (active) in test [4] and 3.98 µM (active) in test [12].
For the compound `O=C(Nc1ccccc1)Nc1ccnc(Cl)c1`, the compound was classed as inactive in [1]. Also, the AC50 is 66 µM (active) in test [3]; 7.19 µM (active) in test [4]; 6.77 µM (active) in test [9]; 7.3 µM (active) in test [12]; 10.8 µM (active) in [13].
Regarding `CCCC1COC(Cn2cncn2)(c2ccc(Cl)cc2Cl)O1` (stereo unspecified), the outcome in test [1], in [5] and in test [6] was inactive. Moreover, the half-maximal activity concentration (AC50) in test [3] was 26.5 µM (active); in test [4], 2.13 µM (active); in test [8], 2.06 µM (active); in [9], 1.89 µM (active); in test [12], 5.36 µM (active); in [13], 20 µM (active).
On to `CC(C)(C)c1ccc(CSc2cnn(C(C)(C)C)c(=O)c2Cl)cc1`, for which the call in test [4], in test [5], in [6], in [16], in [7] and in test [8] was inactive. The call in test [9], in test [10], in test [11], in test [12], in test [13] and in [14] was inactive.
